Only some compounds are listed: those with a hit (about 7.3% of all), similar ones and a draw of the others.
FMDV antiviral = foot and mouth disease virus antiviral activity; Potency, µM (titrated, usually from 57.9 µM), without a hit: at the highest dose activity change, negative = inhibition, actives largely listed as inhibitors; FMDV antiviral cell-based qHTS; actives 1.2% (n = 410,000); calls by dose curve; tested in HEK293T cells; also: read-out not given here; potency is read from the fitted curve at half-maximal effect; nearly all actives have a fitted effect of over 45% in size
Vaccinia mCherry = vaccinia inhibition (mCherry reporter); Vaccinia virus mCherry reporter infection, fluorescence; Potency, µM (titrated, usually from 36.5 µM), for inactives: at the highest dose activity change, negative = inhibition, hits mostly inhibitors; actives 0.63% (n = 310,000); AID 720579; calls by dose curve; tested in A549 cells; also: potency is read from the fitted curve at half-maximal effect; nearly all actives have a fitted effect of over 35% in size
HCMV antiviral = blocks human cytomegalovirus replication | HFF cells, HCMV-luciferase reporter, 72 h; stronger effect = lower value | activity change, negative = inhibition, % at 57.5 µM | AID 1259415 | actives 4.5% (n = 410,000); in the data active = activity change below about -60%; inconclusive = no clear call, values can overlap the other calls; inactive = above about -39%
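Two compound doses tested in HFFs infected with HCMV-luciferase, MOI 1 PFU/cell, 72 h at 37C. Lysate luminescence read with OneGlo; data normalized against buffer-only and 10uM Salinomycin inhibitor controls.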
VACV Venus inh = inhibitors of vaccinia virus (Venus reporter); Vaccinia virus Venus reporter expression, fluorescence; actives 0.46% (n = 330,000); Potency, µM (series often up to 36.5 µM), without a hit: top-dose activity change, negative = inhibition, most hits filed as inhibitors; AID 720580; calls by dose curve; tested in A549 cells; also: potency is read from the fitted curve at half-maximal effect; nearly all actives have a fitted effect of over 30% in size
HCV inh = inhibitors of hepatitis C virus infection; Huh7.5.1 HCVcc-Cre infection, luciferase reporter, 44 h; Potency, µM (series often up to 41.8 µM), without a hit: top-dose activity change, negative = inhibition, hits mostly inhibitors; actives 3.4% (n = 340,000); AID 651820; active = well fitted inhibition curve with a large enough effect; inconclusive = small, poorly fitted or top-dose-only effect, or another doubt; inactive = no such curve, though single readings can be large or run the other way; also: potency is read from the fitted curve at half-maximal effect
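Antiviral activity was scored by luciferase reporter output from cells infected with HCVcc-Cre (~0.5 moi) in presence of compound, 44 h infection period, cells seeded 1,000/well 4 h prior.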
* hit, by the source's call. % is scaled to controls: 0 for no effect and ±100 for the full control effect.

Screening CCCS(=O)(=O)NCc1c(C)ncc2c1CCN(C(=O)c1ccc(Cl)cc1)C2 returned FMDV antiviral 2.7%, Vaccinia mCherry -5.7% and VACV Venus inh -5.7%.
For Cc1cccc(C)c1-n1nnnc1C(C1CC1)N1CCC(n2c(=O)[nH]c3ccccc32)CC1 (stereo unspecified) the results were FMDV antiviral inconclusive, Vaccinia mCherry 1.0%, HCMV antiviral -15.1 and VACV Venus inh -18.0%.
Screening O=C(CCl)N(C1CCCC1)C1CCS(=O)(=O)C1 (stereo unspecified) returned FMDV antiviral -17.3%, Vaccinia mCherry inconclusive, HCMV antiviral -83.1*, VACV Venus inh inconclusive and HCV inh inconclusive.
`Cc1c(C(=O)NCC2COCCO2)cnn1-c1ncc2c(n1)-c1ccccc1CC2` (stereo unspecified) gave FMDV antiviral 26.7%, Vaccinia mCherry inconclusive and VACV Venus inh inconclusive.
COc1cc(C)cc(C(=O)C=Cc2ccccc2)c1O was read as FMDV antiviral 31.6µM*, Vaccinia mCherry -6.3%, HCMV antiviral 37.0, VACV Venus inh -5.0% and HCV inh -14.5%.
COc1cc(-c2nc3cnccn3c2Nc2ccccc2)ccc1O was read as FMDV antiviral -2.2%, Vaccinia mCherry inconclusive, HCMV antiviral 196.2, VACV Venus inh -25.5% and HCV inh -21.8%.
For CCOc1ccc(CCNC(=O)CN2C(=O)COc3ccc(S(=O)(=O)N4CCC(C)CC4)cc32)cc1 the results were FMDV antiviral -16.6%, Vaccinia mCherry -12.8%, HCMV antiviral -11.0 and VACV Venus inh -15.1%.
For CCCc1cc(=O)oc2cc(OCC(=O)NC(Cc3ccc(Cl)cc3)C(=O)O)ccc12 (stereo unspecified) the results were FMDV antiviral -15.4%, Vaccinia mCherry -2.3%, HCMV antiviral 16.4, VACV Venus inh -2.2% and HCV inh 0.501µM*.
Screening COc1ccc(OC)c(NC(=O)Nc2cccc(OCc3cc(=O)n4cc(C)ccc4n3)c2)c1 returned FMDV antiviral -2.6%, Vaccinia mCherry -14.3%, HCMV antiviral -21.6 and VACV Venus inh -6.4%.
`Cc1cccc(Cl)c1NC(=O)C(Nc1ccccc1)c1ccccc1F` (stereo unspecified) gave HCMV antiviral -26.9.
For CCCN(CCC)CCNC(=O)C1CCN(Cc2nc(-c3ccc(Cl)cc3)oc2C)CC1 the results were FMDV antiviral -4.8%, HCMV antiviral -8.9 and HCV inh 0.794µM*.
`CC(=O)N1CCC2(CCCN(c3ccc(-c4ccccc4)cc3)C2)CC1` gave FMDV antiviral -28.9%.
COc1cc(OC)c2c(C)cc(=O)oc2c1C(CCN1CCOCC1)c1ccc2c(c1)OCO2 (stereo unspecified) was read as FMDV antiviral 34.6%, Vaccinia mCherry -21.3%, HCMV antiviral 22.8, VACV Venus inh -23.9% and HCV inh inconclusive.
O=c1ccc2ccc(Oc3ccc([N+](=O)[O-])cc3Cl)cc2o1 was read as FMDV antiviral 8.7%, Vaccinia mCherry -24.5%, HCMV antiviral -11.1, VACV Venus inh -21.7% and HCV inh 11.2µM*.
Cc1cc(-n2c(C)cc(C(=O)CCl)c2C)no1 was read as FMDV antiviral 22.4µM*, Vaccinia mCherry -28.3%, HCMV antiviral -95.6*, VACV Venus inh inconclusive and HCV inh inconclusive.
Screening O=C(NCC(c1cccs1)S(=O)(=O)c1cccs1)c1ccc(Cl)cc1 (stereo unspecified) returned FMDV antiviral inconclusive, Vaccinia mCherry -3.1%, HCMV antiviral 10.3 and VACV Venus inh 6.3%.
Screening Cc1ccc(S(=O)(=O)N2CCOCC2)cc1NC(=O)COc1ccccc1Cc1ccccc1 returned FMDV antiviral inconclusive, Vaccinia mCherry -19.3%, HCMV antiviral inconclusive, VACV Venus inh -22.4% and HCV inh 12.6µM*.
COc1cc2sc(-c3ccccc3OC)c(-c3ccc(OCCN4CCCCC4)cc3)c2cc1OC was read as FMDV antiviral inconclusive, Vaccinia mCherry -22.2%, HCMV antiviral -18.2, VACV Venus inh inconclusive and HCV inh 11.2µM*.
Screening COc1ccc2sc(-c3ccccc3OC)c(-c3ccc(OCCN4CCOCC4)cc3)c2c1 returned FMDV antiviral 0.0%, Vaccinia mCherry inactive, VACV Venus inh inconclusive and HCV inh inconclusive.
COc1ccc(C(NC(C)=O)c2ccc3cccnc3c2O)c(OC)c1 (stereo unspecified) was read as FMDV antiviral 0.0%, VACV Venus inh inconclusive and HCV inh 5.01µM*.
Screening c1ccc(CSc2nc3ncccc3[nH]2)cc1 returned FMDV antiviral 36.8%, Vaccinia mCherry -11.6%, HCMV antiviral 41.6 and VACV Venus inh -13.7%.
